# Assay results from the supplement of paper PMC8728848.
# Shown is part of a subset that was picked to be rich in the strongest signals.
# B1: CD34 (Homo sapiens), P28906 (protein)
# chain: MGSSHHHHHHSSGLVPRGSHMSTSLATSPTKPYTSSSPILSDIKAEIKCSGIREVKLTQGICLEQNKTSSCAEFKKDRGEGLARVLCGEEQADADAGAQVCSLLLAQSEVRPQCLLLVLANRTEISSKLQLMKKHQSDLKKLGILDFTEQDVASHQSYSQKT
# Columns and labels:
# Experiment in all cases: glycan array binding signal (z-score within array); higher = stronger binding
# Details in all cases: glycan notation: IUPAC condensed, linker removed
# [1] = molecular target: Fuc(a1-2)Gal(b1-4)Fuc(a1-3)]GlcNAc(b1-2)Man(a1-3)[Fuc(a1-2)Gal(b1-4)[Fuc(a1-3)]GlcNAc(b1-2)Man(a1-6)]Man(b1-4)GlcNAc(b1-4)GlcNAc
# Summary of the method: (§1)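 The binding signal is a Z-score computed within each array. Data were drawn from 3228 arrays in the Consortium for Functional Glycomics database, restricted to those with a known protein sequence. Scores were averaged over arrays of the same protein sequence at different concentrations or buffers, and over linkers, and negative values can be taken as non-binding.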
# Fuc(a1-2)Gal(b1-4)GlcNAc = molecular target: Fuc(a1-2)Gal(b1-4)GlcNAc
# Summary of the method: as §1
# [2] = molecular target: Fuc(a1-2)Gal(b1-4)[Fuc(a1-3)]GlcNAc(b1-2)[Fuc(a1-2)Gal(b1-4)[Fuc(a1-3)]GlcNAc(b1-4)]Man(a1-3)[Fuc(a1-2)Gal(b1-4)[Fuc(a1-3)]GlcNAc(b1-2)Man(a1-6)]Man(b1-4)GlcNAc(b1-4)GlcNAc
# Summary of the method: as §1
# Fuc(a1-2)Gal6S(b1-4)Glc = molecular target: Fuc(a1-2)Gal6S(b1-4)Glc
# Summary of the method: as §1
# [3] = molecular target: Fuc(a1-2)[GalNAc(a1-3)]Gal(b1-3)GlcNAc(b1-3)GalNAc
# Summary of the method: as §1
# [4] = molecular target: Fuc(a1-2)[GalNAc(b1-3)]Gal
# Summary of the method: as §1
# [5] = molecular target: Fuc(a1-3)[Gal(b1-4)]GlcNAc(b1-6)GalNAc
# Summary of the method: as §1
# Fuc(a1-4)GlcNAc = molecular target: Fuc(a1-4)GlcNAc
# Summary of the method: as §1
# Gal(a1-2)Gal = molecular target: Gal(a1-2)Gal
# Summary of the method: as §1
# Gal(a1-3)Gal = molecular target: Gal(a1-3)Gal
# Summary of the method: as §1
# Gal(a1-3)Gal(b1-3)GlcNAc = molecular target: Gal(a1-3)Gal(b1-3)GlcNAc
# Summary of the method: as §1
# [6] = molecular target: Gal(a1-3)Gal(b1-3)GlcNAc(b1-2)Man
# Summary of the method: as §1
# [7] = molecular target: Gal(a1-3)Gal(b1-4)GlcNAc(b1-2)Man
# Summary of the method: as §1
# [8] = molecular target: Gal(a1-4)Gal(b1-4)GlcNAc(b1-3)Gal(b1-4)Glc
# Summary of the method: as §1
# Gal(b1-3)GalNAc(b1-3)Gal = molecular target: Gal(b1-3)GalNAc(b1-3)Gal
# Summary of the method: as §1
# [9] = molecular target: Gal(b1-3)GalNAc(b1-4)Gal(b1-4)Glc
# Summary of the method: as §1
# [10] = molecular target: Gal(b1-3)GlcNAc(b1-3)Gal(b1-4)GlcNAc
# Summary of the method: as §1
# [11] = molecular target: Gal(b1-4)GlcNAc(b1-2)Man(a1-3)[Gal(b1-4)GlcNAc(b1-2)Man(a1-6)][GlcNAc(b1-4)]Man(b1-4)GlcNAc(b1-4)[Fuc(a1-6)]GlcNAc
# Summary of the method: as §1
# [12] = molecular target: Gal(b1-4)GlcNAc(b1-2)Man(a1-3)[Man(a1-6)]Man(b1-4)GlcNAc(b1-4)GlcNAc
# Summary of the method: as §1
# [13] = molecular target: Gal(b1-4)GlcNAc(b1-3)Gal(b1-4)GlcNAc(b1-2)[Gal(b1-4)GlcNAc(b1-3)Gal(b1-4)GlcNAc(b1-6)]Man(a1-6)[Gal(b1-4)GlcNAc(b1-3)Gal(b1-4)GlcNAc(b1-2)Man(a1-3)]Man(b1-4)GlcNAc(b1-4)GlcNAc
# Summary of the method: as §1
# [14] = molecular target: Gal(b1-4)GlcNAc(b1-3)Gal(b1-4)GlcNAc(b1-3)GalNAc
# Summary of the method: as §1
# Gal3S(b1-4)Glc = molecular target: Gal3S(b1-4)Glc
# Summary of the method: as §1
# Gal6S(b1-4)Glc = molecular target: Gal6S(b1-4)Glc
# Summary of the method: as §1
# GalNAc(b1-3)Gal = molecular target: GalNAc(b1-3)Gal
# Summary of the method: as §1
# [15] = molecular target: GalNAc(b1-3)Gal(a1-6)Gal(b1-4)Glc
# Summary of the method: as §1
# [16] = molecular target: GalNAc3S(b1-4)[Fuc(a1-3)]GlcNAc
# Summary of the method: as §1
# Glc(b1-6)Glc = molecular target: Glc(b1-6)Glc
# Summary of the method: as §1
# [17] = molecular target: GlcA3S(b1-3)Gal(b1-4)GlcNAc(b1-3)Gal(b1-4)Glc
# Summary of the method: as §1
# [18] = molecular target: GlcNAc(b1-2)[GlcNAc(b1-4)]Man(a1-3)[GlcNAc(b1-4)][GlcNAc(b1-2)Man(a1-6)]Man(b1-4)GlcNAc(b1-4)GlcNAc
# Summary of the method: as §1
# [19] = molecular target: GlcNAc(b1-2)[GlcNAc(b1-6)]Man(a1-6)[GlcNAc(b1-4)][GlcNAc(b1-2)Man(a1-3)]Man(b1-4)GlcNAc(b1-4)GlcNAc
# Summary of the method: as §1
# [20] = molecular target: GlcNAc(b1-3)Gal(b1-4)GlcNAc(b1-2)[GlcNAc(b1-3)Gal(b1-4)GlcNAc(b1-6)]Man(a1-6)[GlcNAc(b1-3)Gal(b1-4)GlcNAc(b1-2)Man(a1-3)]Man(b1-4)GlcNAc(b1-4)GlcNAc
# Summary of the method: as §1
# [21] = molecular target: GlcNAc(b1-3)Gal(b1-4)GlcNAc(b1-3)Gal(b1-4)GlcNAc
# Summary of the method: as §1
# [22] = molecular target: GlcNAc(b1-4)GlcNAc(b1-4)GlcNAc(b1-4)GlcNAc(b1-4)GlcNAc
# Summary of the method: as §1
# Kdn(a2-6)Gal(b1-4)GlcNAc = molecular target: Kdn(a2-6)Gal(b1-4)GlcNAc
# Summary of the method: as §1
# [23] = molecular target: Man(a1-2)Man(a1-3)[Man(a1-6)]Man(a1-6)[Man(a1-2)Man(a1-3)]Man(b1-4)GlcNAc(b1-4)GlcNAc
# Summary of the method: as §1
# MurNAc(b1-4)GlcNAc = molecular target: MurNAc(b1-4)GlcNAc
# Summary of the method: as §1
# [24] = molecular target: Neu5Ac(a2-3)Gal(b1-3)GalNAc(b1-4)[Neu5Ac(a2-3)]Gal(b1-4)Glc
# Summary of the method: as §1
# [25] = molecular target: Neu5Ac(a2-3)Gal(b1-3)GlcNAc(b1-2)Man(a1-3)[Neu5Ac(a2-3)Gal(b1-3)GlcNAc(b1-2)Man(a1-6)]Man(b1-4)GlcNAc(b1-4)GlcNAc
# Summary of the method: as §1
# [26] = molecular target: Neu5Ac(a2-3)Gal(b1-3)GlcNAc6S
# Summary of the method: as §1
# [27] = molecular target: Neu5Ac(a2-3)Gal(b1-3)[Fuc(a1-4)]GlcNAc(b1-3)Gal(b1-3)[Fuc(a1-4)]GlcNAc
# Summary of the method: as §1
# [28] = molecular target: Neu5Ac(a2-3)Gal(b1-3)[Fuc(a1-4)]GlcNAc(b1-3)Gal(b1-4)[Fuc(a1-3)]GlcNAc
# Summary of the method: as §1
# [29] = molecular target: Neu5Ac(a2-3)Gal(b1-4)GlcNAc(b1-2)Man
# Summary of the method: as §1
# [30] = molecular target: Neu5Ac(a2-3)Gal(b1-4)GlcNAc(b1-3)Gal(b1-3)GlcNAc
# Summary of the method: as §1
# [31] = molecular target: Neu5Ac(a2-3)Gal(b1-4)GlcNAc6S
# Summary of the method: as §1
# [32] = molecular target: Neu5Ac(a2-3)Gal(b1-4)[Fuc(a1-3)]GlcNAc
# Summary of the method: as §1
# [33] = molecular target: Neu5Ac(a2-3)[Neu5Ac(a2-6)]GalNAc
# Summary of the method: as §1
# [34] = molecular target: Neu5Ac(a2-6)Gal(b1-4)GlcNAc(b1-2)Man(a1-6)[Gal(b1-4)GlcNAc(b1-2)Man(a1-3)]Man(b1-4)GlcNAc(b1-4)GlcNAc
# Summary of the method: as §1
# [35] = molecular target: Neu5Ac(a2-6)Gal(b1-4)GlcNAc(b1-3)Gal(b1-4)GlcNAc(b1-2)Man(a1-3)[Neu5Ac(a2-6)Gal(b1-4)GlcNAc(b1-3)Gal(b1-4)GlcNAc(b1-2)Man(a1-6)]GalNAc
# Summary of the method: as §1
# [36] = molecular target: Neu5Ac(a2-6)Gal(b1-4)GlcNAc(b1-3)Gal(b1-4)GlcNAc(b1-3)GalNAc
# Summary of the method: as §1
# [37] = molecular target: Neu5Ac(a2-6)GalNAc(b1-4)GlcNAc6S
# Summary of the method: as §1
# [38] = molecular target: Neu5Ac(a2-8)Neu5Ac(a2-3)[Gal(b1-3)GalNAc(b1-4)]Gal(b1-4)Glc
# Summary of the method: as §1
# [39] = molecular target: Neu5Gc(a2-3)Gal(b1-3)[Fuc(a1-4)]GlcNAc
# Summary of the method: as §1
# [40] = molecular target: Neu5Gc(a2-3)Gal(b1-4)[Fuc(a1-3)]GlcNAc
# Summary of the method: as §1
# [41] = molecular target: Neu5Gc(b2-6)Gal(b1-4)GlcNAc
# Summary of the method: as §1
binder,measurement,setting,value
B1,glycan array binding signal (z-score),[1],1.89
same,glycan array binding signal (z-score),Fuc(a1-2)Gal(b1-4)GlcNAc,0.713
same,glycan array binding signal (z-score),[2],1.72
same,glycan array binding signal (z-score),Fuc(a1-2)Gal6S(b1-4)Glc,0.088
same,glycan array binding signal (z-score),[3],1.77
same,glycan array binding signal (z-score),[4],-0.335
same,glycan array binding signal (z-score),[5],-0.245
same,glycan array binding signal (z-score),Fuc(a1-4)GlcNAc,0.624
same,glycan array binding signal (z-score),Gal(a1-2)Gal,-0.315
same,glycan array binding signal (z-score),Gal(a1-3)Gal,0.754
same,glycan array binding signal (z-score),Gal(a1-3)Gal(b1-3)GlcNAc,0.398
same,glycan array binding signal (z-score),[6],0.084
same,glycan array binding signal (z-score),[7],-1.01
same,glycan array binding signal (z-score),[8],-0.647
same,glycan array binding signal (z-score),Gal(b1-3)GalNAc(b1-3)Gal,-0.13
same,glycan array binding signal (z-score),[9],0.08
same,glycan array binding signal (z-score),[10],-0.549
same,glycan array binding signal (z-score),[11],-0.754
same,glycan array binding signal (z-score),[12],-0.73
same,glycan array binding signal (z-score),[13],2.58
same,glycan array binding signal (z-score),[14],1.97
same,glycan array binding signal (z-score),Gal3S(b1-4)Glc,1.83
same,glycan array binding signal (z-score),Gal6S(b1-4)Glc,-0.308
same,glycan array binding signal (z-score),GalNAc(b1-3)Gal,1.82
same,glycan array binding signal (z-score),[15],-1.07
same,glycan array binding signal (z-score),[16],0.211
same,glycan array binding signal (z-score),Glc(b1-6)Glc,-1.19
same,glycan array binding signal (z-score),[17],-0.551
same,glycan array binding signal (z-score),[18],-0.524
same,glycan array binding signal (z-score),[19],-0.731
same,glycan array binding signal (z-score),[20],-0.175
same,glycan array binding signal (z-score),[21],-0.666
same,glycan array binding signal (z-score),[22],0.087
same,glycan array binding signal (z-score),Kdn(a2-6)Gal(b1-4)GlcNAc,-0.352
same,glycan array binding signal (z-score),[23],-0.726
same,glycan array binding signal (z-score),MurNAc(b1-4)GlcNAc,1.79
same,glycan array binding signal (z-score),[24],2.63
same,glycan array binding signal (z-score),[25],2.09
same,glycan array binding signal (z-score),[26],0.142
same,glycan array binding signal (z-score),[27],1.31
same,glycan array binding signal (z-score),[28],-0.478
same,glycan array binding signal (z-score),[29],1.1
same,glycan array binding signal (z-score),[30],-0.171
same,glycan array binding signal (z-score),[31],-0.319
same,glycan array binding signal (z-score),[32],-0.826
same,glycan array binding signal (z-score),[33],-0.204
same,glycan array binding signal (z-score),[34],-0.644
same,glycan array binding signal (z-score),[35],0.167
same,glycan array binding signal (z-score),[36],0.803
same,glycan array binding signal (z-score),[37],0.66
same,glycan array binding signal (z-score),[38],-0.858
same,glycan array binding signal (z-score),[39],0.294
same,glycan array binding signal (z-score),[40],1.71
same,glycan array binding signal (z-score),[41],-0.479
